HP1b binding inh: blocks HP1-beta chromodomain binding to methylated histone tails. AlphaScreen HP1-beta / biotin-H3K9me3 peptide binding. actives 0.56% (n = 390,000). P83916. Potency, µM (highest dose often 114 µM), actives largely listed as inhibitors; note: nearly all actives have a fitted effect of over 70% in size
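Compound inhibition of the preformed complex between 50 nM HP1-beta and 50 nM biotinylated H3K9me3 peptide was read by AlphaScreen. Buffer was PBS pH 7.4 with 0.01% Tween-20. Incubations ran 30 min at room temperature, with 10 ug/mL donor/acceptor beads.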
BAZ2B block: BAZ2B (human) inhibition | AID 504333 | Potency, µM (top dose mostly 114 µM), actives largely listed as inhibitors | AlphaScreen BAZ2B-H3K14Ac peptide displacement | actives 4.4% (n = 360,000); note: nearly all actives have a fitted effect of over 60% in size
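AlphaScreen luminescence quantifies BAZ2B engagement of H3K14Ac peptide; the protein and biotinylated peptide are both at 50 nM final, buffer PBS pH 7.4 with 0.01% Tween-20, all steps at room temperature.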
CtBP-E1A blk: blocks the CtBP interaction with E1A; AlphaScreen GST-E1A/His-CtBP binding, 1536-well; hits give low values; activity change, % (no concentration beside the values); actives 0.49% (n = 340,000); AID 651724; in the data active = activity change below about -65%; inconclusive = mostly about -30% to -63%
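Steps: dispense buffer (Tris pH 8.0, NaCl 300 mM, TCEP 1 mM, BSA, Tween 20); add 5X protein mix (GST-E1A, His-CtBP, 125 nM each); pin 23 nL compound; 2 h at 37 °C, dark; add 5X beads (50 ug/mL); 1 h; read.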
JMJD2A Tudor: blocks the human JMJD2A Tudor domain; O75164; AlphaScreen JMJD2A-Tudor / H3K4me3 peptide binding; Potency, µM (series often up to 114 µM), usual class: inhibitors; actives 4.4% (n = 390,000); AID 504339; note: nearly all actives have a fitted effect of over 50% in size
Target sequence (O75164 whole entry, looked up, the tested form may be a part): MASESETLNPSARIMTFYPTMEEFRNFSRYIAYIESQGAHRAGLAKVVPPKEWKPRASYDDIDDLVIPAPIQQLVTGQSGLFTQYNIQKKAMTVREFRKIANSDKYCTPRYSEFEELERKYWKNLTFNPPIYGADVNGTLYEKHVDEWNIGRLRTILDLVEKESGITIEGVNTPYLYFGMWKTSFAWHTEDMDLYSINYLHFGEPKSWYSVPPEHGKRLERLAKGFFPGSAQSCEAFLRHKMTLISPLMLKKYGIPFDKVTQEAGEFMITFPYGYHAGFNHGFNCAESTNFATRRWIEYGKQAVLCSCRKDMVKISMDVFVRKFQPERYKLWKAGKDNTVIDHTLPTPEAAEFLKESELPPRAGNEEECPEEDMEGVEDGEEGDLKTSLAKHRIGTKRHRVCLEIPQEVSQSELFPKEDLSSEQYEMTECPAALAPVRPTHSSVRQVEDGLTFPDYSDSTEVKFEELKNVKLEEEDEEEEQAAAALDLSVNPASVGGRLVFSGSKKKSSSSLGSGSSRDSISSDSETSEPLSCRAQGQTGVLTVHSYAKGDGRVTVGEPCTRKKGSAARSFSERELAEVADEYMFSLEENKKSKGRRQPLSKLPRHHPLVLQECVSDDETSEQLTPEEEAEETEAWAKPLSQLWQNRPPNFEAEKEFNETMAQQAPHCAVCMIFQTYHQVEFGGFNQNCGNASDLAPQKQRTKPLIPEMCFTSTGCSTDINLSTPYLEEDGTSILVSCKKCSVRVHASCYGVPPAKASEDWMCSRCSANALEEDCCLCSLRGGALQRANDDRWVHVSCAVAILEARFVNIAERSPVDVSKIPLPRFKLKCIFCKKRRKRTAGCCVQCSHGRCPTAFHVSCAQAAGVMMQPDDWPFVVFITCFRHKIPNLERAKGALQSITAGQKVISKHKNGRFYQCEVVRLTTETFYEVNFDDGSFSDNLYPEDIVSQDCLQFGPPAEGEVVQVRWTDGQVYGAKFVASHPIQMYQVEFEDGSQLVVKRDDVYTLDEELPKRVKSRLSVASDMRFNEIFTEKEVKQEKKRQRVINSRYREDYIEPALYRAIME
Six1-Eya2 blk: blocks human Six1 binding to Eya2; Q15475+O00167; actives 0.56% (n = 360,000); activity change, % (test concentration not listed); AlphaScreen GST-Six1/His-Eya2 binding, biochemical; hits give low values; AID 651725; in the data active = activity change below about -65%; inconclusive = mostly about -30% to -63%
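Compounds are tested against tagged Six1 and Eya2 proteins bridged by glutathione donor and nickel acceptor beads; after a one-hour incubation at 37 °C without light, AlphaScreen emission is recorded.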
G9a inh: blocks human histone lysine methyltransferase G9a. Q96KQ7. G9a H3K9 monomethylation, AlphaScreen, 2 h. Potency, µM (doses to about 102 µM), hits mostly inhibitors. actives 8.8% (n = 350,000). AID 504332; note: nearly all actives have a fitted effect of over 75% in size
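G9a (20 nM) was preincubated 15 min with compound, then reacted 2 h at room temperature with 500 nM biotin-H3K9 peptide and 20 µM SAM. Monomethyl-H3K9 detected by AlphaScreen using anti-H3K9me1 antibody.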
Numbers stand for hits; n = inactive; u = inconclusive; x = not tested or not shown; [ ] = remark or other dose. An excerpt weighted towards active compounds, which were near 10% of everything screened. Unless noted, calls come from the whole dose curve; as a rule, active = well fitted inhibition curve with a large enough effect; inconclusive = small, poorly fitted or top-dose-only effect; inactive = no such curve, though single readings can be large or run the other way.

SMILES	HP1b binding inh	BAZ2B block	CtBP-E1A blk	JMJD2A Tudor	Six1-Eya2 blk	G9a inh
Cc1csc2nc(COC(=O)c3cccc(NC(=O)COc4ccc(Cl)cc4)c3)cc(=O)n12	n	n	x	n	x	n[12.7 µM]
COc1ccccc1/C=C/C(=O)Nc1nc(N)n(-c2ccccc2)n1	n	56.2µM	x	n	n	n
Fc1ccc(-n2ncc3c(NCCCn4ccnc4)ncnc32)cc1	n	n	x	n	x	n
Cc1ccccc1C(=O)Nc1ccc(N2CCCC2)cc1	n	u	n	28µM	n	3.2µM
COc1cccc2cc(C(=O)NNC(=O)c3ccc(Br)cc3)c(=O)oc12	u	n	n	79.4µM	n	44.7µM
CC(C)(C)C1CCc2c(sc(NC(=O)c3noc4c3CCCC4)c2C#N)C1 (stereo unspecified)	n	n	x	n	x	7.1µM
CN(C(=S)NCCN1CCOCC1)C(c1ccccc1)c1ccccc1	u	50µM	x	10µM	n	20µM
CCOC(=O)c1cc(-c2ccccc2)sc1NC(=O)c1ccc(OC)c(OC)c1	u	n	n	u	n	3.55µM
O=C(NCc1cccnc1)c1cc2ccccc2oc1=O	n	n	n	n	n	50µM
COc1ccc(NC(=O)C2CCCN2c2ccc(OC)c(OC)c2)cc1OC (stereo unspecified)	n	n	n	n	n	71µM
COc1cc(C)c(C)cc1S(=O)(=O)Nc1cccc(-c2ccc(N3CCOCC3)nn2)c1	n	n	x	n	x	u
COc1cccc(OC)c1-c1nn2c(-c3n[nH]c4c3CCC4)nnc2s1	n	x	x	n	x	x
CCc1ccccc1NC(=O)c1ccc(Cn2nc(N3CCN(c4ccccc4)CC3)ccc2=O)o1	n	n	x	u	x	u
Cc1ccccc1NC(=O)CSc1n[nH]c(-c2ccco2)n1	n	n	n	n	n	n
CCO/C=C1/C(=O)N(c2ccccc2OC)C(=O)c2ccccc21	n	n	n	u	n	28.2µM
CCc1cccc(NS(=O)(=O)c2c(C)nc3scc(C)n3c2=O)c1	n	n	n	n	n	28.2µM
CCCN(CC(=O)Nc1ccccc1OC)C(=O)c1cc(-c2cccs2)nn1-c1ccccc1	n	n	n	n	n	44.7µM
OCCN1CCN(CCCN2c3ccccc3Sc3ccc(Cl)cc32)CC1	n	u	n	u	n	n[12.7 µM]
Nc1ccccc1C(=O)NNc1ncc(C(F)(F)F)cc1Cl	n	50µM	u	n	u	n
NS(=O)(=O)c1ccc(N/C=C\C(=O)c2ccc(F)cc2)cc1	n	n	n	n	n	n
COc1cccc(COc2ccccc2C2Nc3ccc(Br)cc3C(=O)N2NC(=O)c2ccncc2)c1 (stereo unspecified)	n	n	n	n	n	n
COc1ccc(OC)c(NC(=O)c2c(NCc3ccc(OC)c(OC)c3)sc3c2CCC(C)C3)c1 (stereo unspecified)	u	u	x	50.1µM	x	12.6µM
O=C(CSc1ncccn1)Nc1ccc2[nH]c(=O)[nH]c2c1	n	n	n	n	n	14.1µM
C/C(=N\OCC(=O)OC(C)C(=O)Nc1ccc(C)c(S(=O)(=O)N2CCOCC2)c1)c1ccc2c(c1)OCO2 (stereo unspecified)	n	x	n	n	n	x
CCOc1ccc2nc(N3CCCC(C(=O)NCCCN4C(C)CCCC4C)C3)sc2c1 (stereo unspecified)	n	u	n	n	n	40µM
SMILES	HP1b binding inh	BAZ2B block	CtBP-E1A blk	JMJD2A Tudor	Six1-Eya2 blk	G9a inh
CN(C)CCCn1c(SCC(=O)N2c3ccccc3Sc3ccccc32)nc2ccccc2c1=O	u	u	n	u	n	40µM
CCOc1ccc(/C=C/c2nc(C#N)c(Nc3ccc(OCC)cc3)o2)cc1	n	n	x	n	x	n
O=C(NCn1cnccc1=O)c1ccccc1	n	n	n	n	n	n[12.7 µM]
CCCCCC/C=C/c1ccc(C2C3C=CCC(C)C3C(=O)N2Cc2ccccc2)c(F)c1 (stereo unspecified)	n	x	x	n	x	x
N#CC1=C(S)N(c2ccccc2)C2(CCCCC2)NC1=O	n	u	n	n	n	u
Cc1ccc(C2C(C(=O)c3sc(C)nc3C)=C(O)C(=O)N2CCN(C)C)o1 (stereo unspecified)	n	n	n	n	n	45µM
CC1CCN(c2nc3ccccc3nc2C(F)(F)F)CC1	n	n	x	n	x	n
Cc1ccccc1CNC(=O)C(=O)Nc1nccs1	n	x	n	n	n	13µM
COCCNC(=O)C1CCCN(Cc2ccccc2-c2ccccc2)CC1 (stereo unspecified)	x	x	n	x	n	x
OC(c1ccccc1)c1ncc(-c2cccc(F)c2)[nH]1 (stereo unspecified)	x	x	n	x	n	x
CCCN(CCC)CCNC(=O)c1cc2c(=O)n(C)c3ccccc3c2n1C	n	n	n	35.5µM	n	u
O=C(NC1CC1)c1cc2cc(Br)ccc2s1	n	n	n	n	n	x
Cn1c(=O)n(C)c2cc(/C=N/N=C3/NC(=O)C(CC(=O)O)S3)ccc21 (stereo unspecified)	u	50µM	n	32µM	n	n
Cc1ccc(S(C)(=O)=NC(=O)c2cc(C)on2)cc1 (stereo unspecified)	n	n	n	n	n	n
O=C(CN1CCN(c2ccccn2)CC1)Nc1cccc(Br)c1	n	n	n	n	n	44.7µM
CCCCOC(=O)CSC1=C(C#N)C(c2ccccc2OC)C(C#N)C(=O)N1 (stereo unspecified)	n	u	n	u	n	n[0.501 µM]
Cc1ccc(OCc2cc(=O)n3c(-c4ccccc4)csc3n2)cc1	n	n	x	u	x	n
CSc1ccccc1C(=O)Nc1ccccc1C	n	n	n	n	n	x
Cc1cc(C)cc(N=C2SC(CC(=O)Nc3ccccc3)C(=O)N2CCN2CCOCC2)c1 (stereo unspecified)	n	u	n	u	n	50.1µM
COc1ccc(NC(=S)Nc2cccc(Cl)c2)cc1OC	n	n	n	n	n	50µM
COc1ccc(C(CCN2CCCC2)c2c(O)cc(OC)cc2OC)cc1 (stereo unspecified)	n	u	n	n	n	n
O=C(O)COc1ccccc1/C=N/NC(=O)CSc1nc2ccccc2s1	n	n	n	n	n	71µM
CC1(C)C2CC=C(/C=N/NC(=O)c3ccccc3Br)C1C2 (stereo unspecified)	n	n	x	n	n	n
CCOc1ccc(NC(=O)Cn2c(=O)n(Cc3nc(-c4ccccc4)no3)c(=O)c3ccccc32)cc1	n	n	x	n	x	n
Cc1ccc(Nc2nc3c(s2)CCC3)c(C)c1	n	n	n	n	n	u
COc1ccc(NC(=O)CN(C)C(=O)c2ccc(C)c(S(=O)(=O)N3CCCCC3)c2)cc1	n	x	x	n	n	x

Assay outcomes deposited in PubChem by National Center for Advancing Translational Sciences (NCATS).
